# Measurements: PubChem BioAssay (NCI)
# The panel holds about 83,000 compounds, 20% with a hit somewhere; the sample as a whole holds those more often.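 48-hour exposure, single concentration, 96-well plates; percent growth endpoint where 0 means no net growth. Active: below 10.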 The source made the active and inactive calls.
# Test system: HL-60(TB) leukemia
# Assay: NCI-60 one-dose screen, 48 h (100 = growth as untreated, 0 = no growth, -100 = all killed)
# Settings: 10 µM unless noted
row,SMILES,growth
1,CCOC(=O)c1sc(NC(=O)COc2ccc(/C=C3\CCc4cc(OC)ccc4C3=O)cc2)nc1C,-57.4% (active)
2,COC(=O)Nc1nc2ccc(C(=O)c3cccs3)cc2[nH]1,-45.1% (active)
3,CCOC(=O)c1[nH]cc2c1CCc1sc(Nc3ccccn3)nc1-2,75.9% (inactive)
4,Cc1ccc(C)c2c1SC1=NNC(Oc3ccc(Cl)cc3)=C(C#N)C(=N)N12,122% (inactive)
5,O=S(=O)(NCCCNc1nccc(-c2c(-c3ccc(F)c(O)c3)nc3sccn23)n1)c1ccc(Cl)cc1,83.1% (inactive)
6,NC(N)=N/N=C(/c1ccccc1)c1ccc(N)cc1,98.1% (inactive)
7,CCCCNC(=O)NS(=O)(=O)c1ccc(N2N=C(c3ccc(C)cc3C)CC2c2ccc(OC)cc2)cc1 (stereo not given),17.4% (inactive)
8,CCNc1nc2c(cnn2C)c(=O)[nH]1,94.3% (inactive)
9,N#C/C(=C\c1c(-c2ccccc2)[nH]c2ccccc12)C(N)=O,39.6% (inactive)
10,O=c1[nH]c(=O)c2[nH]c(=O)[nH]c2[nH]1,100% (inactive)
11,Cc1cccc(NC(=O)Nc2ccc(-c3ccc4c(c3)NC(=O)/C4=C\c3ccc[nH]3)cc2)c1,75.1% (inactive)
12,CCCCCCCCCCCCNC(=S)N/N=C/c1ccccc1O,49.1% (inactive)
13,ClC1=C(Cl)C(Cl)=C(Cl)C1=Cc1ccc(Cl)cc1,-4.27% (active)
14,S=C(S)Oc1cccc2cccnc12,80.7% (inactive)
15,COc1cc(/C=C/C(=O)c2ccc(NC(=O)CSc3nnc(-c4cc(OC)c(OC)c(OC)c4)n3-c3ccccc3)cc2)cc(OC)c1OC,6.87% (active)
16,COc1cc2c(C#N)n3c(c2cc1OC)C(=O)C(c1ccccc1)Oc1ccccc1-3 (stereo not given),61.1% (inactive)
17,COc1cc(CNc2ccccc2C(=O)N2CCN(C(=O)c3cc(-c4cc(OC)c(OC)c(OC)c4)n4nc(-c5ccccc5)cc4n3)CC2)cc(OC)c1OC,34.7% (inactive)
18,CN1CCN=C1c1ccc(NC(=O)c2ccc(C(=O)Nc3ccc(C4=NCCN4C)cc3)cc2)cc1,91.2% (inactive)
19,Cc1sc2ncn(CC(=O)Nc3ccc(S(N)(=O)=O)cc3)c(=O)c2c1C,103% (inactive)
20,Cn1c(-c2ccccc2)cc(=O)n1-c1ccccc1,109% (inactive)

row,SMILES,growth
1,COc1ccc2nc3cc(Cl)ccc3c(NCCCNCCC(C)O)c2c1 (stereo not given),-38.1% (active)
2,CC(=O)N1c2ccccc2NC2=C(C(=O)NC2(C)C)C1c1ccco1 (stereo not given),65.1% (inactive)
3,CN(C)CCSC1=Nc2ccc(Cl)cc2C(c2ccccc2Cl)N(C)C1 (stereo not given),35.1% (inactive)
4,Cc1ccc(NC(=O)Cn2c(Br)nc3c2c(=O)n(C)c(=O)n3C)cc1,102% (inactive)
5,Cc1cc(O)cc(-c2nn(C)cc2-c2cc(N3CCOCC3)nc(-c3cccnc3)n2)c1,14.8% (inactive)
6,CNC(=O)c1c(NC(=O)c2ccc(C(C)C)cc2)sc2c(CN(C)C)c(O)ccc12,85.9% (inactive)
7,CCCCc1ccc(NS(=O)(=O)c2cc3c4c(c2)CCN4C(=O)CC3)cc1,-23.6% (active)
8,c1ccc2c(c1)Sc1ccccc1S2,107% (inactive)
9,O=C(Nc1ccc(OS(=O)(=O)c2ccc(F)cc2)cc1)C12CC3CC(CC(C3)C1)C2,52.7% (inactive)
10,C[C@H]1[C@H](C)CC[C@]2(C(=O)OCCOCCOCC[P+](c3ccccc3)(c3ccccc3)c3ccccc3)CC[C@]3(C)C(=CC[C@@H]4[C@@]5(C)CC[C@H](OC(=O)C(Cl)Cl)C(C)(C)[C@@H]5CC[C@]43C)[C@H]12,-48.3% (active)
11,COc1ccc([N+](=O)[O-])c(/C=C/C(=O)c2ccccn2)c1,88.9% (inactive)
12,CC[C@H](CC[C@@H](C)[C@H]1CC[C@H]2[C@@H]3CC[C@@H]4CC(=O)/C(=C\c5ccncc5)C[C@]4(C)[C@H]3CC[C@]12C)C(C)C,83.1% (inactive)
13,N#Cc1nc(-c2ccc(F)cc2)oc1S(=O)(=O)N1CCN(c2ccc(F)cc2)CC1,52.3% (inactive)
14,CCC(O)C(C)(C)C (stereo not given),114% (inactive)
15,N#CCCc1c[nH]c2ccccc12,99.3% (inactive)
16,O=C1OCC2=C1C(c1cccc(Br)c1)c1cc3c(cc1N2CCO)CCC3 (stereo not given),-25.5% (active)
17,CCCCCN1C=C/C(=C\C(=O)N(C)c2ccc(OC(F)(F)F)cc2)c2ccccc21,111% (inactive)
18,CCOC(=O)C1=C(C)NC(C)=C(C(=O)OCC)C1c1cc(Br)c(O)c(OC)c1,6.74% (active)
19,Cc1cc2ccccc2c(O)c1C#N,89.6% (inactive)
20,Cn1c(-c2ccccc2)c(/C=C/C2=[N+](C)c3ccccc3C2(C)C)c2ccccc21,-52.5% (active)
